Reference: PubChem BioAssay (NCATS)
Records with an inconclusive call do not appear. The source made the active and inactive calls. Calls come from the whole dose curve; as a rule, active = well fitted cell-killing curve with a large enough effect; inconclusive = small, poorly fitted or top-dose-only effect, or effect the other way; inactive = no such curve, though single readings can be large or run the other way.

What was measured:
[1] = Quantitative High-Throughput drug screen in 47 multiple myeloma cell lines against the NCATS MIPE library collection: OCIMY1_PLB cell viability assay (AID 1918979); note: nearly all actives have a fitted effect of over 35% in size
How it was run: (§1)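 qHTS format: cells plated (500/well), pin-dosed with MIPE 4.0 compounds, kept 48 h at 37 °C. Readout was CellTiter-Glo luminescence, median RLU.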

[2] = Quantitative High-Throughput drug screen in 47 multiple myeloma cell lines against the NCATS MIPE library collection: MM1S_ATCC cell viability assay (AID 1918980); note: nearly all actives have a fitted effect of over 45% in size
How it was run: as §1

[3] = Quantitative High-Throughput drug screen in 47 multiple myeloma cell lines against the NCATS MIPE library collection: MM1R_ATCC cell viability assay (AID 1918981); note: nearly all actives have a fitted effect of over 35% in size
How it was run: as §1

[4] = Quantitative High-Throughput drug screen in 47 multiple myeloma cell lines against the NCATS MIPE library collection: LP1_DSMZ cell viability assay (AID 1918982); note: nearly all actives have a fitted effect of over 35% in size
How it was run: as §1

[5] = Quantitative High-Throughput drug screen in 47 multiple myeloma cell lines against the NCATS MIPE library collection: KMS28PE_JCRB cell viability assay (AID 1918983); note: nearly all actives have a fitted effect of over 35% in size
How it was run: as §1

[6] = Quantitative High-Throughput drug screen in 47 multiple myeloma cell lines against the NCATS MIPE library collection: L363_DSMZ cell viability assay (AID 1918984); note: nearly all actives have a fitted effect of over 40% in size
How it was run: as §1

[7] = Quantitative High-Throughput drug screen in 47 multiple myeloma cell lines against the NCATS MIPE library collection: KMS34_JCRB cell viability assay (AID 1918985); note: nearly all actives have a fitted effect of over 40% in size
How it was run: as §1

[8] = Quantitative High-Throughput drug screen in 47 multiple myeloma cell lines against the NCATS MIPE library collection: OCIMY7_PLB cell viability assay (AID 1918987); conditions: OCI-MY7 myeloma viability, CellTiter-Glo ATP, 48 h; viability (% of DMSO): at 45.8 µM (top of the series); note: nearly all actives have a fitted effect of over 65% in size
How it was run: as §1

[9] = Quantitative High-Throughput drug screen in 47 multiple myeloma cell lines against the NCATS MIPE library collection: OPM1_PLB cell viability assay (AID 1918989); note: nearly all actives have a fitted effect of over 40% in size
How it was run: as §1

[10] = Quantitative High-Throughput drug screen in 47 multiple myeloma cell lines against the NCATS MIPE library collection: U266_ATCC cell viability assay (AID 1919864); note: nearly all actives have a fitted effect of over 35% in size
How it was run: as §1

[11] = Quantitative High-Throughput drug screen in 47 multiple myeloma cell lines against the NCATS MIPE library collection: XG1_PLB cell viability assay (AID 1919866); note: nearly all actives have a fitted effect of over 35% in size
How it was run: as §1

[12] = Quantitative High-Throughput drug screen in 47 multiple myeloma cell lines against the NCATS MIPE library collection: VP6_DJ cell viability assay (AID 1919867); note: nearly all actives have a fitted effect of over 40% in size
How it was run: as §1

[13] = Quantitative High-Throughput drug screen in 47 multiple myeloma cell lines against the NCATS MIPE library collection: UTMC2_PLB cell viability assay (AID 1919868); conditions: CellTiter-Glo ATP luminescence, 48 h; viability (% of DMSO control): at 45.8 µM (top of the series); note: nearly all actives have a fitted effect of over 55% in size
How it was run: as §1

[14] = Quantitative High-Throughput drug screen in 47 multiple myeloma cell lines against the NCATS MIPE library collection: PE2_PLB cell viability assay (AID 1919869); note: nearly all actives have a fitted effect of over 35% in size
How it was run: as §1

[15] = Quantitative High-Throughput drug screen in 47 multiple myeloma cell lines against the NCATS MIPE library collection: PCM6_Riken cell viability assay (AID 1919870); note: nearly all actives have a fitted effect of over 30% in size
How it was run: as §1

[16] = Quantitative High-Throughput drug screen in 47 multiple myeloma cell lines against the NCATS MIPE library collection: RPMI8226_ATCC cell viability assay (AID 1919871); note: nearly all actives have a fitted effect of over 30% in size
How it was run: as §1

[17] = Quantitative High-Throughput drug screen in 47 multiple myeloma cell lines against the NCATS MIPE library collection: OCIMY5_PLB cell viability assay (AID 1918988); note: nearly all actives have a fitted effect of over 65% in size
How it was run: as §1

[18] = Quantitative High-Throughput drug screen in 47 multiple myeloma cell lines against the NCATS MIPE library collection: SKMM1_PLB cell viability assay (AID 1919863); conditions: SKMM1 myeloma viability, CellTiter-Glo ATP, 48 h; viability: active compounds read low; note: nearly all actives have a fitted effect of over 35% in size
How it was run: as §1

[19] = Quantitative High-Throughput drug screen in 47 multiple myeloma cell lines against the NCATS MIPE library collection: XG6_PLB cell viability assay (AID 1919865); note: nearly all actives have a fitted effect of over 40% in size
How it was run: as §1

[20] = Quantitative High-Throughput drug screen in 47 multiple myeloma cell lines against the NCATS MIPE library collection: OPM2_DSMZ cell viability assay (AID 1919872); note: nearly all actives have a fitted effect of over 30% in size
How it was run: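 We plated 500 myeloma cells per well, pinned in MIPE 4.0 compounds, and incubated for 48 hours at 37C. ATP was then quantified with CellTiter-Glo, with DMSO and media-only wells defining 100% and 0%.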
Potency is the fitted concentration of half-maximal effect.

CN[C@H]1[C@@H](O)[C@@H]2O[C@@H]3O[C@H](C)CC(=O)[C@]3(O)O[C@@H]2[C@@H](NC)[C@H]1O
active: Potency [1] 8330 nM | Potency [2] 209 nM | Potency [3] 1180 nM | Potency [4] 5900 nM | Potency [5] 10500 nM | Potency [6] 743 nM | Potency [7] 1180 nM | Potency [8] 8330 nM | Potency [9] 8330 nM | Potency [10] 662 nM | Potency [11] 93.5 nM | Potency [12] 1870 nM | Potency [13] 6620 nM | Potency [14] 3320 nM | Potency [15] 1480 nM | Potency [16] 9350 nM

COc1cccc2c1C(=O)c1c(O)c3c(c(O)c1C2=O)C[C@@](O)(C(=O)CO)C[C@H]3O[C@H]1C[C@H](N)[C@H](O)[C@H](C)O1
active: Potency [1] 296 nM | Potency [2] 20.9 nM | Potency [3] 20.9 nM | Potency [4] 74.3 nM | Potency [5] 166 nM | Potency [6] 743 nM | Potency [7] 235 nM | Potency [8] 166 nM | Potency [17] 166 nM | Potency [9] 526 nM | Potency [18] 209 nM | Potency [10] 372 nM | Potency [19] 132 nM | Potency [11] 296 nM | Potency [12] 264 nM | Potency [13] 118 nM | Potency [14] 118 nM | Potency [15] 105 nM | Potency [16] 235 nM | Potency [20] 1180 nM

COc1cccc2c1C(=O)c1c(O)c3c(c(O)c1C2=O)C[C@@](O)(C(=O)CO)C[C@@H]3O[C@H]1C[C@H](N)[C@H](OC2CCCCO2)[C@H](C)O1 (stereo partly specified)
active: Potency [1] 14800 nM | Potency [2] 132 nM | Potency [3] 296 nM | Potency [4] 18700 nM | Potency [5] 2640 nM | Potency [7] 2640 nM | Potency [17] 2090 nM | Potency [9] 16600 nM | Potency [18] 2640 nM | Potency [10] 2350 nM | Potency [19] 662 nM | Potency [11] 1870 nM | Potency [12] 5260 nM | Potency [13] 166 nM | Potency [14] 1180 nM | Potency [15] 1320 nM | Potency [16] 7430 nM | Potency [20] 16600 nM
inactive: Potency [6]

C=CC[C@@H]1C=C(C)C[C@H](C)C[C@H](OC)[C@H]2O[C@@](O)(C(=O)C(=O)N3CCCC[C@H]3C(=O)O[C@H](C(C)=C[C@@H]3CC[C@H](O)[C@H](OC)C3)[C@@H](C)[C@@H](O)CC1=O)[C@@H](C)C[C@@H]2OC
active: Potency [1] 2640 nM | Potency [2] 1180 nM | Potency [3] 833 nM | Potency [4] 3320 nM | Potency [5] 2350 nM | Potency [6] 1180 nM | Potency [7] 1480 nM | Potency [8] 2090 nM | Potency [17] 662 nM | Potency [9] 2640 nM | Potency [18] 1180 nM | Potency [10] 1320 nM | Potency [19] 1480 nM | Potency [11] 2350 nM | Potency [12] 833 nM | Potency [13] 2960 nM | Potency [14] 2640 nM | Potency [15] 935 nM | Potency [16] 2090 nM

C[N+](C)([O-])CCNc1ccc(NCC[N+](C)(C)[O-])c2c1C(=O)c1c(O)ccc(O)c1C2=O
active: Potency [2] 20900 nM | Potency [3] 18700 nM | Potency [19] 13200 nM
inactive: Potency [1] | Potency [4] | Potency [5] | Potency [6] | Potency [7] | Potency [12] | Potency [14] | Potency [16] | Potency [20]

C=C(C)[C@@H]1CC[C@]2(C(=O)O)CC[C@]3(C)[C@H](CC[C@@H]4[C@@]5(C)CC[C@H](O)C(C)(C)[C@@H]5CC[C@]43C)[C@@H]12
inactive: Potency [1] | Potency [2] | Potency [3] | Potency [4] | Potency [6] | Potency [7] | Potency [9] | Potency [10] | Potency [11] | Potency [14] | Potency [20]
active: Potency [5] 3720 nM | Potency [17] 5900 nM | Potency [18] 935 nM | Potency [16] 5260 nM

CC(C)(O)Cn1c(NC(=O)c2ccc(-c3cn[nH]c3)s2)nc2cc(CN3CCOCC3)ccc21
active: Potency [1] 1480 nM | Potency [2] 1660 nM | Potency [3] 1660 nM | Potency [4] 1870 nM | Potency [5] 1480 nM | Potency [6] 662 nM | Potency [7] 1320 nM | Potency [8] 332 nM | Potency [17] 1320 nM | Potency [9] 743 nM | Potency [10] 1180 nM | Potency [13] 372 nM | Potency [14] 1320 nM | Potency [15] 418 nM | Potency [16] 2350 nM | Potency [20] 2350 nM

Cc1cc(C(=O)NOCCO)c(Nc2ccc(I)cc2F)n(C)c1=O
active: Potency [2] 2960 nM
inactive: Potency [1] | Potency [3] | Potency [4] | Potency [5] | Potency [6] | viability [18] 90.9% | Potency [15] | Potency [16]

O=C1NCCc2[nH]c(-c3ccncc3)cc21
active: Potency [1] 5900 nM | Potency [2] 3720 nM | Potency [3] 2640 nM | Potency [4] 4180 nM | Potency [5] 4690 nM | Potency [6] 2350 nM | Potency [7] 5260 nM | Potency [8] 2090 nM | Potency [17] 8330 nM | Potency [9] 4690 nM | Potency [18] 5260 nM | Potency [10] 2640 nM | Potency [19] 1870 nM | Potency [11] 2090 nM | Potency [12] 3720 nM | Potency [13] 3720 nM | Potency [14] 1870 nM | Potency [15] 1660 nM | Potency [16] 16600 nM | Potency [20] 14800 nM
